aSyn 5UTR act: Activators via SNCA 5'UTR binding, MLPCN | alpha-synuclein 5'UTR reporter, activators screen | activity score, % (tested at 7.5 µM), hits read low | 300,000 compounds, 7.1% hits | AID 1814; in the data active means activity score below about -60%
* hit, by the source's call. Not all results are given here.

SMILES	aSyn 5UTR act
CC(=O)c1ccc(OCC(=O)c2cc(C)n(-c3ccc4c(c3)OCO4)c2C)cc1	-65*
COc1cccc(OCc2cc(C(=O)N(C)Cc3nccn3C)no2)c1	-142*
Cc1ccc(NC(=S)NNC(=O)c2nn(C)c(C)c2Cl)cc1	-276*
CCN1CC(O)=C(c2nc3ccccc3s2)C1=N	-70*
CN(C(=O)c1cc(-c2ccccc2)on1)C1CCCCC1	-188*
O=C(c1ccc([N+](=O)[O-])o1)N1CCN(c2nc3ccc(F)cc3s2)CC1	-108*
COc1ccc(C(=O)N2CCn3c2nc2ccccc23)cc1	-108*
Cc1cc2oc(C(=O)Nc3nonc3C)c(C)c2cc1Cl	-88*
Cc1cc(C(=O)CSc2nnnn2C)c(C)n1-c1ccc2c(c1)OCCO2	-125*
COc1ccc(-c2cc3ccccc3oc2=O)cc1	-71*
Cc1cc(C)nc(Nc2n[nH]c(-c3ccccc3C)n2)n1	-136*
COc1ccccc1C(=O)Nc1nc2cc3c(cc2s1)OCO3	-122*
C[C@H]1Oc2ccccc2C(=O)C1C(=O)c1ccccc1 (stereo partly drawn)	-100*
Cc1ccc(O)c(CNc2ccccn2)c1	-67*
Cc1cccc(C)c1OCC(=O)N/N=C/c1ccc2c(c1)OCO2	-85*
Cc1cc(O)cc(O)c1-c1onc(C(F)(F)F)c1-c1cscn1	-78*
CCCCCC(=O)N/N=C(\C)c1ccc(NC(=O)c2ccco2)cc1	-107*
CN1CCc2c(sc(/N=C/c3cccs3)c2C(N)=O)C1	-75*
CCN1/C(=C/c2ccc3cc(C)ccc3[n+]2CC)Sc2ccccc21	100
Cn1sc(NC(=O)c2ccc(Cl)cc2)nc1=O	-115*
CCCCOC(=O)Nc1ccc(C(=O)OC)cc1	-110*
COc1ccccc1-c1nnc2n1N=C(c1ccc(O)c(O)c1)CS2	97
COc1ccc(C2=NN(S(C)(=O)=O)C(c3cccs3)C2)cc1 (stereo not drawn)	-95*
Cc1ccc(OCC(=O)Nc2ccccc2C(N)=O)cc1	-98*
Cc1cc(N2CCCCC2)nc(SCC(=O)c2ccccc2)n1	-119*
SMILES	aSyn 5UTR act
CN1CCC(=NNc2ncnc3sc4c(c23)CCCC4)CC1	-82*
Cc1ccc(S(=O)(=O)Nc2cccc(-c3ccc(N4CCCCCC4)nn3)c2)cc1	-125*
O=C(Nc1nncs1)c1cc2c(s1)CCC2	-132*
CCOC(=O)Nc1nc(-c2ccccc2)c(C(=O)c2ccc(Cl)cc2)s1	114
COc1ccc(N/C=C\C(=O)c2ccc(C)cc2)cc1OC	-84*
N#Cc1nc(-c2ccc(Cl)cc2)oc1NCCc1ccccn1	-156*
COc1cccc2cc(-c3cn4cccc(C)c4n3)c(=O)oc12	-154*
Cc1ccc(NC(=O)c2ccoc2C)cc1C	-231*
Fc1ccc(-c2nnn(Cc3ccc(F)cc3Cl)n2)cc1	-71*
CC(C)C(=O)Nc1cccc(C(=O)Nc2nnc(C(C)C)s2)c1	-120*
O=C(c1ccccc1)c1cnc(-c2ccccc2)s1	-99*
O=C(Nc1nc2ccccc2s1)c1cc(-c2ccccc2)nn1-c1ccccc1	-137*
CC(C)NC(=O)c1ccc(-c2ccccc2C(F)(F)F)o1	-131*
O=C(Nc1cccnc1)C1CCN(S(=O)(=O)c2cccs2)CC1	-108*
CCC(CC)NC(=O)/C=C/c1ccccc1Cl	-100*
Cc1cccn2c(=O)c3cc(C(=O)NCc4ccco4)c(=N)n(C4CCCCC4)c3nc12	-69*
COc1ccc(-n2nc3cc(C)c(NC(=O)CC(C)C)cc3n2)cc1	-123*
O=C(/C=C/c1ccccc1)NC(=S)NNC(=O)c1cnccn1	87
Cc1cc(C(=O)NC2Cc3ccccc3C2)c(C)o1	-137*
O=C1C=C(c2ccc3[nH]ccc3c2)CCC1	-151*
CC(C)(C)c1csc(NC(=O)c2ccccc2O)n1	-141*
COc1ccc(C(=O)CC(=O)c2ccc(F)cc2)cc1	-165*
Cc1cc2c(ccc3c2no[n+]3[O-])nn1	-100*
CN(C)S(=O)(=O)c1cccc(NC(=O)COC(=O)c2cc3ccccc3oc2=O)c1	-105*
C(=C\c1ccco1)/C1=NN(c2ccccc2)C(c2ccco2)C1 (stereo not drawn)	-210*
SMILES	aSyn 5UTR act
Cc1ccc(OCc2cc(C(=O)N3CCN(C)C[C@@H]3c3ccccc3)no2)cc1C	-106*
Cc1ccc(C)c(-c2nc3cc(N)ccc3o2)c1	63
COCCNC(=O)Cn1nc(-c2ccccc2OC)ccc1=O	-62*
CCSc1nnc(NC(=O)c2ccc(C)o2)s1	-72*
CC(=O)c1cccc(NC(=O)c2ccc(Br)o2)c1	-71*
O=C(N/N=C/c1c[nH]c2ccc(Br)cc12)c1ccccn1	-63*
O=C(Nc1cccnc1)c1ccc2ccccc2c1O	-137*
O=C(N/N=C/c1cc2c3c(c1O)CCCN3CCC2)c1ccccc1O	104
O=C(NCc1cccs1)c1ccc2c(c1)OCCO2	-70*
Nc1ccc(SC(F)(F)F)cc1	-70*
CSc1ccc(/C=N/NC(=O)c2sccc2C)cc1	-89*
Cn1c2c(c(=O)[nH]c1=O)C(c1ccc(O)cc1)C1=C(N2)c2ccccc2C1=O (stereo not drawn)	-67*
Nc1ccccc1-c1nc2ccccc2[nH]1	-163*
O=c1oc2ccccc2cc1-c1nnc(-c2cccc(Br)c2)o1	-98*
COc1ccccc1CCC(=O)Nc1ccc(C)cc1Cl	-160*
Cc1ccc(NC(=O)c2nnn(-c3ccc4c(c3)OCCO4)c2N)cc1	-149*
C/C(=N/NC(=O)C(O)(c1ccccc1)c1ccccc1)c1ccc([N+](=O)[O-])o1	-66*
O=c1c(-c2ccc([N+](=O)[O-])cc2)coc2c(O)c(O)ccc12	-91*
CC(/C=C1\NC(=S)NC1=O)=C\c1ccccc1	-62*
COc1ccc(S(=O)(=O)N2Cc3ccccc3CC2C(=O)Nc2nccs2)cc1OC (stereo not drawn)	-149*
OCCCNc1c2ccccc2nc2ccccc12	-155*
O=C(c1cc(COc2ccc(F)cc2Cl)on1)N1CCSCC1	-197*
CCCc1ccc(OCc2nc(-c3ccc(NC(=O)c4cccs4)cc3)no2)cc1	-169*
Cc1ccc(NC(=O)CCCC2CCCCC2)c(O)c1	-150*
CN1C/C(=C\c2ccc(N3CCOCC3)cc2)C(=O)/C(=C/c2ccc(N3CCOCC3)cc2)C1	-427*
SMILES	aSyn 5UTR act
CC(=O)N(C1=C(N)C(=O)c2ccccc2C1=O)c1ccccc1	78
CC(=O)c1c(C)[nH]c(C(=O)CSc2ccc(F)cc2)c1C	-182*
O=C(/C=C\c1ccccc1OC(=O)c1ccccc1F)c1cc2ccccc2o1	-132*
COc1ccc(-c2csc(NCc3ccco3)n2)cc1C	-195*
Cc1cc(NC(=O)c2noc3c2CCCCC3)no1	-168*
Fc1ccccc1-c1nc2ccccc2[nH]1	-128*
Fc1ccc(-c2csc(/C=C/c3ccc4c(c3)OCO4)n2)cc1	-186*
COc1ccc(OCc2cc(C(=O)NCC3CCOCC3)no2)c(Cl)c1	-140*
COc1ccc(CCNC(=O)c2ccc3nc(N4CCCCC4)sc3c2)cc1OC	-131*

From PubChem
